Assay results taken from PMC5540273 (PLoS ONE, 2017).

Columns and labels:
Conditions in all cases: concentration: 1 μM, replicates: in singlicate; n = 1
[1] = test system: ULK2
[2] = test system: ULK3
[3] = test system: T1, VEGFR2
T1 construct: gene KDR

[4] = test system: T2, VPS34
T2 construct: gene PIK3C3

[5] = test system: VRK2
[6] = test system: WEE1
[7] = test system: WEE2
[8] = test system: WNK1
[9] = test system: WNK2
[10] = test system: WNK3
[11] = test system: WNK4
[12] = test system: T3, YANK1
T3 construct: gene STK32A

[13] = test system: T4, YANK2
T4 construct: gene STK32B

[14] = test system: T5, YANK3
T5 construct: gene STK32C

[15] = test system: T6, YES
T6 construct: gene YES1

[16] = test system: T7, YSK1
T7 construct: gene STK25

[17] = test system: T8, YSK4
T8 construct: gene MAP3K19

[18] = test system: ZAK
[19] = test system: ZAP70
[20] = test system: T9, p38-alpha
T9 construct: gene MAPK14
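Also: KINOMEscan kinase panel screen.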

| SMILES | %Inh [1] [%] | %Inh [2] [%] | %Inh [3] [%] | %Inh [4] [%] | %Inh [5] [%] | %Inh [6] [%] | %Inh [7] [%] | %Inh [8] [%] | %Inh [9] [%] | %Inh [10] [%] | %Inh [11] [%] | %Inh [12] [%] | %Inh [13] [%] | %Inh [14] [%] | %Inh [15] [%] | %Inh [16] [%] | %Inh [17] [%] | %Inh [18] [%] | %Inh [19] [%] | %Inh [20] [%] |
| --- | --- | --- | --- | --- | --- | --- | --- | --- | --- | --- | --- | --- | --- | --- | --- | --- | --- | --- | --- | --- |
| Cl.c1ccc(Cn2ncc3cc(Nc4ncnc5ccccc45)ccc32)cc1 [GW273749] | 0 | 5 | 20 | 0 | 0 | 10 | 3 | 3 | 3 | 0 | 0 | 6 | 0 | 0 | 16 | 17 | 30 | 0 | 0 | 10 |
| CCc1nc(-c2cccc(C)c2)c(-c2ccnc(NC(=O)c3ccccc3)c2)s1 | 9 | 14 | 0 | 14 | 0 | 0 | 10 | 0 | 59 | 0 | 18 | 13 | 41 | 15 | 19 | 2 | 23 | 0 | 0 |  |
| Cn1ccc2ncnc(Oc3ccc(NC(=O)Nc4cccnc4)c(Cl)c3)c21 | 8 | 0 | 74 | 0 | 0 | 0 | 28 | 0 | 0 | 0 | 0 | 0 | 13 | 7 | 0 | 0 | 0 | 3 | 0 | 14 |
| Nc1nc(-c2cccnc2)c(-c2ccnc3ccccc23)s1 [GW684083] | 0 | 18 | 0 | 72 | 16 | 27 | 11 | 0 | 0 | 31 | 39 | 20 | 18 | 0 | 18 | 0 | 60 | 78 | 0 | 40 |
| COc1ccc(Nc2nccc(N3CCC(NC(=O)Nc4ccc5c(c4)OCO5)C3)n2)cc1 (stereo not drawn) [GSK1379745] | 0 | 15 | 0 | 13 | 0 | 12 | 14 | 2 | 0 | 15 | 24 | 3 | 15 | 16 | 0 | 0 | 7 | 0 | 0 | 12 |
| Cc1ccc(NC(=O)c2cccc(C#N)c2)cc1-c1ccc(C(=O)Nc2ccncc2)cc1 [GSK1398463] | 0 | 15 | 11 | 0 | 0 | 0 | 0 | 17 | 6 | 18 | 3 | 14 | 0 | 11 | 24 | 9 | 64 | 12 | 0 | 47 |
| CC(C)(C)c1ccc(-n2cnc3c(N)ncnc32)cc1 [SKF-97263] | 4 | 17 | 11 | 0 | 9 | 0 | 2 | 3 | 0 | 0 | 0 | 0 | 11 | 11 | 6 | 0 | 15 | 10 | 0 | 0 |
| COC(=O)c1c(-c2ccccc2)c2cc(Cl)ccc2c(=O)n1Cc1ccc(S(C)(=O)=O)cc1 | 0 | 0 | 0 | 0 | 10 | 0 | 0 | 0 | 4 | 0 | 27 | 0 | 15 | 0 | 0 | 0 | 2 | 5 | 0 | 17 |
| COc1ccc(Nc2nccc(N3CCC(NC(=O)c4cccc(NC(C)=O)c4)C3)n2)cc1 (stereo not drawn) [GSK1379732] | 0 | 11 | 0 | 22 | 41 | 5 | 7 | 0 | 11 | 0 | 100 | 22 | 0 | 20 | 0 | 11 | 5 | 10 | 0 | 30 |
| Cl.Fc1ccccc1COc1ccc(Nc2ncnc3ccc(-c4nnc(C(F)(F)F)o4)cc23)cc1Cl [GW424170] | 0 | 6 | 4 | 0 | 0 | 3 | 5 | 7 | 0 | 15 | 0 | 3 | 0 | 3 | 5 | 0 | 0 | 1 | 0 | 0 |
| COc1ccc(-c2oc3ncnc(N)c3c2-c2ccc(OC)cc2)cc1 [SB-589132] | 0 | 39 | 16 | 17 | 56 | 33 | 0 | 22 | 35 | 52 | 55 | 19 | 12 | 21 | 44 | 6 | 57 | 9 | 0 | 7 |
